According to PubChem BioAssay AID1159580 (chemical genetic matrix, 2015):
About 2,000 (36%) of roughly 5,500 compounds were called active. Roughly 18% stayed inconclusive and do not appear here. No stated cut-off is given here; in the data, active means normalized growth mostly below about 0.91 (no sharp cut-off); inconclusive means no clear call, values can overlap the other calls; inactive means mostly above about 0.92. The list shows a part of the results.

Test: chemical genetic growth profiling, strain panel (AID 1159580);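 further: tested at 20 µM; growth read once vehicle control cultures reached saturation at 30 °C; 1 = growth at the plate median or of vehicle wells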
Details: growth OD

Measured: normalized growth

N[C@@H](C(=O)O)[C@@H](O)[C@H](O)[C@H](O)CO
inactive: S. cerevisiae deletion strains, locus YJR066W, strain TOR1, stronger effect = lower value 0.985 | S. cerevisiae deletion strains, locus YJR075W, strain HOC1, stronger effect = lower value 1.02 | S. cerevisiae deletion strains, locus YKL009W, strain mrt4, stronger effect = lower value 1 | S. cerevisiae deletion strains, locus YKL068W, stronger effect = lower value 1.01 | S. cerevisiae deletion strains, locus YKL085W, strain MDH1 (second series), stronger effect = lower value 1.02 | S. cerevisiae deletion strains, locus YKL085W, strain MDH1, stronger effect = lower value 1.02 | S. cerevisiae deletion strains, locus YKL160W, strain elf1, stronger effect = lower value 1.03 | S. cerevisiae deletion strains, locus YKL190W, strain CNB1, stronger effect = lower value 1.01 | S. cerevisiae deletion strains, locus YKR001C, strain vps1, stronger effect = lower value 1.04 | S. cerevisiae deletion strains, locus YKR026C, strain gcn3, stronger effect = lower value 1.04 | S. cerevisiae deletion strains, locus YKR091W, strain srl3, stronger effect = lower value 1.02 | S. cerevisiae deletion strains, locus YLL001W, strain dnm1, stronger effect = lower value 1.03 | S. cerevisiae deletion strains, locus YLL026W, stronger effect = lower value 1.03 | S. cerevisiae deletion strains, locus YLL041C, strain sdh2, stronger effect = lower value 1.02 | S. cerevisiae deletion strains, locus YLR027C, strain aat2, stronger effect = lower value 1.02 | S. cerevisiae deletion strains, locus YLR039C, strain RIC1, stronger effect = lower value 1.1 | S. cerevisiae deletion strains, locus YLR058C, strain SHM2, stronger effect = lower value 1.01 | S. cerevisiae deletion strains, locus YLR102C, strain apc9, stronger effect = lower value 1.01 | S. cerevisiae deletion strains, locus YLR113W, strain HOG1, stronger effect = lower value 1.07 | S. cerevisiae deletion strains, locus YLR221C, strain rsa3, stronger effect = lower value 1.03 | S. cerevisiae deletion strains, locus YLR258W, strain gsy2, stronger effect = lower value 1.01 | S. cerevisiae deletion strains, locus YLR262C, strain YPT6 (second series), stronger effect = lower value 1.06 | S. cerevisiae deletion strains, locus YLR262C, strain YPT6, stronger effect = lower value 1.14 | S. cerevisiae deletion strains, locus YLR268W, strain sec22, stronger effect = lower value 1.04 | S. cerevisiae deletion strains, locus YLR320W, strain mms22, stronger effect = lower value 1.03 | S. cerevisiae deletion strains, locus YLR330W, strain CHS5, stronger effect = lower value 1.01 | S. cerevisiae deletion strains, locus YLR342W, strain FKS1 (second series), stronger effect = lower value 1.01 | S. cerevisiae deletion strains, locus YLR342W, strain FKS1, stronger effect = lower value 1.03 | S. cerevisiae deletion strains, locus YLR357W, strain rsc2, stronger effect = lower value 1.04 | S. cerevisiae deletion strains, locus YLR370C, strain arc18, stronger effect = lower value 1.02 | S. cerevisiae deletion strains, locus YLR371W, strain rom2, stronger effect = lower value 1.02 | S. cerevisiae deletion strains, locus YLR384C, strain iki3, stronger effect = lower value 1.02 | S. cerevisiae deletion strains, locus YLR418C, strain cdc73, stronger effect = lower value 1.01 | S. cerevisiae deletion strains, locus YML016C, strain PPZ1, stronger effect = lower value 1.01 | S. cerevisiae deletion strains, locus YML032C, strain rad52, stronger effect = lower value 0.989 | S. cerevisiae deletion strains, locus YML120C, strain ndi1, stronger effect = lower value 1.03 | S. cerevisiae deletion strains, locus YML124C, strain tub3, stronger effect = lower value 1.02 | S. cerevisiae deletion strains, locus YMR058W, strain fet3, stronger effect = lower value 1.03 | S. cerevisiae deletion strains, locus YMR078C, strain ctf18, stronger effect = lower value 1.03 | S. cerevisiae deletion strains, locus YMR125W, strain sto1, stronger effect = lower value 1.02 | S. cerevisiae deletion strains, locus YMR129W, stronger effect = lower value 1.03 | S. cerevisiae deletion strains, locus YMR205C, strain PFK2, stronger effect = lower value 1.03 | S. cerevisiae deletion strains, locus YMR223W, strain ubp8, stronger effect = lower value 1.01 | S. cerevisiae deletion strains, locus YMR231W, strain pep5, stronger effect = lower value 1 | S. cerevisiae deletion strains, locus YMR307W, strain GAS1, stronger effect = lower value 0.992 | S. cerevisiae deletion strains, locus YNL067W, strain RPL9B, stronger effect = lower value 1.01 | S. cerevisiae deletion strains, locus YNL071W, strain lat1, stronger effect = lower value 1.03 | S. cerevisiae deletion strains, locus YNL153C, strain GIM3, stronger effect = lower value 1.01 | S. cerevisiae deletion strains, locus YNL183C, strain NPR1, stronger effect = lower value 0.989 | S. cerevisiae deletion strains, locus YNL209W, strain ssb2, stronger effect = lower value 1.02 | S. cerevisiae deletion strains, locus YNL233W, strain BNI4, stronger effect = lower value 1.02 | S. cerevisiae deletion strains, locus YNL248C, strain rpa49, stronger effect = lower value 1.04 | S. cerevisiae deletion strains, locus YNL250W, strain rad50, stronger effect = lower value 1.03 | S. cerevisiae deletion strains, locus YNL271C, strain bni1, stronger effect = lower value 1.03 | S. cerevisiae deletion strains, locus YNL298W, strain CLA4, stronger effect = lower value 1.02 | S. cerevisiae deletion strains, locus YNL307C, strain MCK1, stronger effect = lower value 1.02 | S. cerevisiae deletion strains, locus YNL322C, strain KRE1 (second series), stronger effect = lower value 1.03 | S. cerevisiae deletion strains, locus YNR049C, strain mso1, stronger effect = lower value 1.04 | S. cerevisiae deletion strains, locus YNR052C, strain pop2, stronger effect = lower value 1.01 | S. cerevisiae deletion strains, locus YOL006C, strain TOP1, stronger effect = lower value 1.06 | S. cerevisiae deletion strains, locus YOL012C, strain htz1 0.92 | S. cerevisiae deletion strains, locus YOL147C, strain pex11, stronger effect = lower value 1.01 | S. cerevisiae deletion strains, locus YOR001W, strain rrp6, stronger effect = lower value 1.05 | S. cerevisiae deletion strains, locus YOR061W, strain CKA2, stronger effect = lower value 1.02 | S. cerevisiae deletion strains, locus YOR069W, strain VPS5, stronger effect = lower value 1.01 | S. cerevisiae deletion strains, locus YOR070C, strain gyp1, stronger effect = lower value 1.02 | S. cerevisiae deletion strains, locus YOR080W, strain dia2, stronger effect = lower value 1.04 | S. cerevisiae deletion strains, locus YOR083W, strain WHI5, stronger effect = lower value 1.02 | S. cerevisiae deletion strains, locus YOR106W, strain vam3, stronger effect = lower value 1.07 | S. cerevisiae deletion strains, locus YOR136W, strain idh2, stronger effect = lower value 1.02 | S. cerevisiae deletion strains, locus YOR144C, strain elg1, stronger effect = lower value 1.01 | S. cerevisiae deletion strains, locus YOR184W, strain ser1, stronger effect = lower value 1.03 | S. cerevisiae deletion strains, locus YOR231W, strain MKK1, stronger effect = lower value 1.08 | S. cerevisiae deletion strains, locus YOR265W, strain rbl2, stronger effect = lower value 1.02 | S. cerevisiae deletion strains, locus YOR270C, strain vph1, stronger effect = lower value 1.12 | S. cerevisiae deletion strains, locus YOR290C, strain snf2, stronger effect = lower value 1.02 | S. cerevisiae deletion strains, locus YOR316C, strain cot1, stronger effect = lower value 1.02 | S. cerevisiae deletion strains, locus YPL051W, strain arl3, stronger effect = lower value 1.02 | S. cerevisiae deletion strains, locus YPL055C, strain LGE1, stronger effect = lower value 1.02 | S. cerevisiae deletion strains, locus YPL078C, strain atp4, stronger effect = lower value 1.01 | S. cerevisiae deletion strains, locus YPL106C, strain sse1, stronger effect = lower value 1.01 | S. cerevisiae deletion strains, locus YPL240C, strain hsp82, stronger effect = lower value 1.02 | S. cerevisiae deletion strains, locus YPL256C, strain CLN2, stronger effect = lower value 1.03 | S. cerevisiae deletion strains, locus YPR119W, strain clb2, stronger effect = lower value 1.02 | S. cerevisiae deletion strains, locus YPR141C, strain kar3, stronger effect = lower value 1.02 | S. cerevisiae deletion strains, locus YPR163C, strain tif3, stronger effect = lower value 1.03 | S. cerevisiae deletion strains, locus YPR167C, strain met16, stronger effect = lower value 1.02 | S. cerevisiae deletion strains, strain wtn01, stronger effect = lower value 1.05 | S. cerevisiae strains, strain wild type, stronger effect = lower value 1.01
